Counter-ions that a name gives are not always drawn.
Tested on: Pseudogymnoascus destructans 20631-21
Assay: growth activity index (DuctApe, 0 = no growth, 9 = maximal growth) (index 0-9); higher = more fungal growth (less inhibition), active = 0 or less; extreme values may be limits of the assay
Conditions: concentration level (1-4, increasing; Biolog proprietary): 3; temperature: 13 °C; YPD
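Note: biolog Phenotype Microarray plates PM21–25, OD595 followed daily over 11 days, growth curves converted to index, mean of two independent experiments.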

Growth activity index, active:
CSc1ccc2c(c1)N(CCC1CCCCN1C)c1ccccc1S2 (stereo not given) [Thioridazine] (Biolog plate: PM24) 0
NC(CO)C(=O)NO (racemic) [DL-Serine hydroxamate] (Biolog plate: PM22) 0
OB(O)O [Boric acid] (Biolog plate: PM22) 0
[Cl-].[Li+] [Lithium chloride] (Biolog plate: PM22) 0
C[C@@H]1[C@H](O)[C@@H](C)/C=C/C=C/C=C/C=C/C=C/C=C/C=C/[C@H](O[C@@H]2O[C@H](C)[C@@H](O)[C@H](N)[C@@H]2O)C[C@@H]2O[C@](O)(C[C@@H](O)C[C@@H](O)[C@H](O)CC[C@@H](O)C[C@@H](O)CC(=O)O[C@H]1C)C[C@H](O)[C@H]2C(=O)O [Amphotericin B] (Biolog plate: PM24) 0
[I-].[K+] [Potassium iodide] (Biolog plate: PM22) 0
CN(C)C(=O)/N=N/C(=O)N(C)C [Diamide] (Biolog plate: PM21) 0

Growth activity index, inactive:
CC(C)Cc1ccc(C(C)C(=O)O)cc1 (stereo not given) [Ibuprofen] (Biolog plate: PM25) 4
O=C([O-])c1ccccc1O.[Na+] [Sodium Salicylate] (Biolog plate: PM25) 4
O=C(O)C(O)C(O)C(=O)O (stereo not given) [Tartaric acid] (Biolog plate: PM25) 4.33
N=C(N)N [Guanidine hydrochloride] (Biolog plate: PM21) 0.5
COc1ccc2cc3[n+](cc2c1OC)CCc1cc2c(cc1-3)OCO2 [Berberine Chloride] (Biolog plate: PM24) 0.333
NC[C@H]1O[C@H](O[C@H]2[C@H](O)[C@@H](O[C@H]3O[C@H](CO)[C@@H](O)[C@H](N)[C@H]3O)[C@H](N)C[C@@H]2N)[C@H](O)[C@@H](O)[C@@H]1O [Kanamycin] (Biolog plate: PM25) 5
Nc1c2ccccc2nc2ccccc12 [9-Aminoacridine] (Biolog plate: PM24) 7
O=NO [Sodium Nitrite] (Biolog plate: PM23) 1
CCCCCCCC(=O)[O-].[Na+] [Sodium Caprylate] (Biolog plate: PM23) 4
c1ccc(-c2ccccn2)nc1 [2,2`-Dipyridyl] (Biolog plate: PM21) 5.25
O=C(O)CCC(=O)O [Succinic acid] (Biolog plate: PM25) 3.67
O=C(O)/C=C/C(=O)O [Fumaric acid] (Biolog plate: PM25) 4
O=C(O)/C=C/c1ccccc1 [Cinnamic acid] (Biolog plate: PM25) 5
CN1CCN(CCCN2c3ccccc3Sc3ccc(C(F)(F)F)cc32)CC1 [Trifluoperazine] (Biolog plate: PM21) 3.5
O=[Si](O)O [Sodium metasilicate] (Biolog plate: PM24) 2.67
[Na+].[O]=[V](=[O])[O-] [Sodium metavanadate] (Biolog plate: PM22) 5
CN(C)[C@@H]1C(O)=C(C(N)=O)C(=O)[C@@]2(O)C(O)=C3C(=O)c4c(O)ccc(Cl)c4[C@@](C)(O)[C@H]3C[C@@H]12 [Chlortetracycline] (Biolog plate: PM24) 6
[Cl][Pd][Cl] [Palladium(II) Chloride] (Biolog plate: PM25) 4.67
O=c1cn[nH]c(=O)[nH]1 [6-Azauracil] (Biolog plate: PM24) 4.67
O.O.O.O.O.O.[Cl-].[Cl-].[Mg+2] [Magnesium chloride] (Biolog plate: PM21) 4
[Cl][Cu][Cl] [Cupric chloride] (Biolog plate: PM23) 6
NC(N)=O [Urea hydrogen peroxide] (Biolog plate: PM22) 4.67
[F-].[Na+] [Sodium Fluoride] (Biolog plate: PM24) 5.33

Same assay, conditions: concentration level (1-4, increasing; Biolog proprietary): 4; temperature: 13 °C; YPD

Growth activity index, inactive:
CC(=O)OCC1=C(C(=O)O)N2C(=O)[C@@H](NC(=O)Cc3cccs3)[C@H]2SC1 [Cephalotin] (Biolog plate: PM22) 1
O=C([O-])c1ccccc1.[Na+] [Sodium Benzoate] (Biolog plate: PM24) 4.67
C[C@H]1c2cccc(O)c2C(=O)C2=C(O)[C@]3(O)C(=O)C(C(N)=O)=C(O)[C@@H](N(C)C)[C@@H]3[C@@H](O)[C@@H]21 [Doxycycline] (Biolog plate: PM23) 6
O.O=S(=O)([O-])[O-].O=S(=O)([O-])[O-].O=S(=O)([O-])[O-].[Al+3].[Al+3] [Aluminum sulfate] (Biolog plate: PM24) 7
CN(C)CCC=C1c2ccccc2CCc2ccccc21 [Amitriptyline] (Biolog plate: PM25) 6.33
NCCSCC(N)C(=O)O (stereo not given) [Thialysine] (Biolog plate: PM24) 5
O=S(=O)([O-])[O-].[Cu+2] [Copper (II) sulfate] (Biolog plate: PM21) 6
Nc1[nH]c(=O)ncc1F [5-Fluorocytosine] (Biolog plate: PM25) 4
O=C([O-])CC(O)(CC(=O)[O-])C(=O)[O-].[Na+].[Na+].[Na+] [Citric acid Trisodium Salt] (Biolog plate: PM25) 5.67
CC(C)Cc1ccc(C(C)C(=O)O)cc1 (stereo not given) [Ibuprofen] (Biolog plate: PM25) 5
CSc1ccc2c(c1)N(CCC1CCCCN1C)c1ccccc1S2 (stereo not given) [Thioridazine] (Biolog plate: PM24) 1.33
O=C([O-])c1ccccc1O.[Na+] [Sodium Salicylate] (Biolog plate: PM25) 4
O=C(O)C(O)C(O)C(=O)O (stereo not given) [Tartaric acid] (Biolog plate: PM25) 1.33
N=C(N)N [Guanidine hydrochloride] (Biolog plate: PM21) 0.25
COc1ccc2cc3[n+](cc2c1OC)CCc1cc2c(cc1-3)OCO2 [Berberine Chloride] (Biolog plate: PM24) 0.667
NC[C@H]1O[C@H](O[C@H]2[C@H](O)[C@@H](O[C@H]3O[C@H](CO)[C@@H](O)[C@H](N)[C@H]3O)[C@H](N)C[C@@H]2N)[C@H](O)[C@@H](O)[C@@H]1O [Kanamycin] (Biolog plate: PM25) 4.33
Nc1c2ccccc2nc2ccccc12 [9-Aminoacridine] (Biolog plate: PM24) 9
O=NO [Sodium Nitrite] (Biolog plate: PM23) 1.33
CCCCCCCC(=O)[O-].[Na+] [Sodium Caprylate] (Biolog plate: PM23) 4
c1ccc(-c2ccccn2)nc1 [2,2`-Dipyridyl] (Biolog plate: PM21) 5.25
O=C(O)CCC(=O)O [Succinic acid] (Biolog plate: PM25) 3
O=C(O)/C=C/C(=O)O [Fumaric acid] (Biolog plate: PM25) 4
O=C(O)/C=C/c1ccccc1 [Cinnamic acid] (Biolog plate: PM25) 5
CN1CCN(CCCN2c3ccccc3Sc3ccc(C(F)(F)F)cc32)CC1 [Trifluoperazine] (Biolog plate: PM21) 6.25
O=[Si](O)O [Sodium metasilicate] (Biolog plate: PM24) 3.33
[Na+].[O]=[V](=[O])[O-] [Sodium metavanadate] (Biolog plate: PM22) 3.67
CN(C)[C@@H]1C(O)=C(C(N)=O)C(=O)[C@@]2(O)C(O)=C3C(=O)c4c(O)ccc(Cl)c4[C@@](C)(O)[C@H]3C[C@@H]12 [Chlortetracycline] (Biolog plate: PM24) 7
[Cl][Pd][Cl] [Palladium(II) Chloride] (Biolog plate: PM25) 5
O=c1cn[nH]c(=O)[nH]1 [6-Azauracil] (Biolog plate: PM24) 2.67
O.O.O.O.O.O.[Cl-].[Cl-].[Mg+2] [Magnesium chloride] (Biolog plate: PM21) 2.25

Growth activity index, active:
O=S(O)(O)=S [Sodium Thiosulfate] (Biolog plate: PM23) 0
NC(CO)C(=O)NO (racemic) [DL-Serine hydroxamate] (Biolog plate: PM22) 0
OB(O)O [Boric acid] (Biolog plate: PM22) 0
[Cl-].[Li+] [Lithium chloride] (Biolog plate: PM22) 0
C[C@@H]1[C@H](O)[C@@H](C)/C=C/C=C/C=C/C=C/C=C/C=C/C=C/[C@H](O[C@@H]2O[C@H](C)[C@@H](O)[C@H](N)[C@@H]2O)C[C@@H]2O[C@](O)(C[C@@H](O)C[C@@H](O)[C@H](O)CC[C@@H](O)C[C@@H](O)CC(=O)O[C@H]1C)C[C@H](O)[C@H]2C(=O)O [Amphotericin B] (Biolog plate: PM24) 0

From the supplement of paper PMC6124720
